# According to PubChem BioAssay (NCATS):
# Inconclusive results are not listed. Active and inactive are the calls of the source. Calls follow the shape of the dose curve; as a rule, active = well fitted inhibition curve with a large enough effect; inconclusive = small, poorly fitted or top-dose-only effect; inactive = flat fitted curve, though single readings scatter.
# System: Zika virus NS2B-NS3 protease
# Experiment: Primary screen GU AMC qHTS for Zika virus inhibitors (AID 1347154); also: nearly all actives have a fitted effect of over 70% in size;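 as to activity change, negative = inhibition: 0% = no-inhibitor control and -100% = no-enzyme control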
# Settings: Zika NS2B-NS3 unlinked protease, AMC fluorogenic substrate; series mostly up to 54.1 µM; activity change, negative = inhibition: at the top concentration
# Procedure, shortened: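 Unlinked Zika NS2B hydrophilic domain–NS3 protease complex at 25 nM in 10 mM Tris-HCl pH 8.0, 0.01% Tween 20, with an AMC peptide substrate. Fluorescence change (340/450 nm) over 15 min at room temperature, normalized to controls, fitted to 4-parameter Hill.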
# Potency is read from the fitted curve at half-maximal effect.
Compound,"activity change, negative = inhibition",Potency
CC(=CC(=O)Nc1ccccc1C(=O)O)c1ccc2ccccc2c1,-21.2% (inactive),
Nc1nc(=O)n([C@H]2C[C@H](O)[C@@H](CO)O2)cc1F,3.75% (inactive),
Cc1cc(O)c2c(c1)C(=O)c1cccc(O)c1C2=O,6.61% (inactive),
CN1CCCN(C(=O)c2cccc(-c3ccc(C=C4C(=O)Nc5ccc(Cl)cc54)o3)c2)CC1,-11.2% (inactive),
Cc1cc(C(=O)NOCCO)c(Nc2ccc(I)cc2F)n(C)c1=O,-0.225% (inactive),
NC(=O)c1ncn([C@@H]2O[C@H](CO)[C@@H](O)[C@@H]2O)c1N,-12% (inactive),
COc1ccnc2[nH]cc(C(=O)C(=O)N3CCN(C(=O)c4ccccc4)C[C@@H]3C)c12,4.44% (inactive),
CCn1c(=O)c2c(nc(C=Cc3ccc(OC)c(OC)c3)n2C)n(CC)c1=O,-2.68% (inactive),
O=C(O)[C@H](CC(=O)N1C[C@@H]2CCCC[C@H]2C1)Cc1ccccc1,20.5% (inactive),
CC1(C)CC(O)CC(C)(C)N1[O],12.8% (inactive),
CCOC(=O)C=C[C@H](C[C@@H]1CCNC1=O)NC(=O)[C@@H](CC(=O)[C@@H](NC(=O)c1cc(C)on1)C(C)C)Cc1ccc(F)cc1,4.98% (inactive),
C[C@](Cc1c[nH]c2ccccc12)(NC(=O)OC1C2CC3CC(C2)CC1C3)C(=O)NC[C@H](NC(=O)CCC(=O)O)c1ccccc1 (some centres undefined),-14.7% (inactive),
C[C@H](CCC(=O)O)[C@H]1CCC2C3C[C@H](O)[C@@H]4C[C@H](O)CC[C@]4(C)C3CC[C@@]21C (some centres undefined),5.16% (inactive),
CCCCCCCCCCCCc1ccc(S(=O)(=O)Nc2nncs2)cc1,2.59% (inactive),
O=c1[nH]c(=O)n([C@H]2C[C@@H](O)[C@@H](CO)O2)cc1F,6.03% (inactive),
O=C1NC(O)CCN1[C@@H]1O[C@H](CO)[C@H](O)[C@H]1O (some centres undefined),4.99% (inactive),
C[C@@H]1CC[C@@]2(OC1)OC1CC3C4CC=C5CC(O)CCC5(C)C4CCC3(C)C1[C@@H]2C (some centres undefined),9.39% (inactive),
O=c1ccn([C@@H]2O[C@H](CO)[C@H](O)[C@@H]2F)c(=O)[nH]1,4.16% (inactive),
CC(=O)OCC(=O)[C@@]12N=C(C)O[C@H]1C[C@H]1[C@@H]3CCC4=CC(=O)C=C[C@]4(C)[C@@H]3[C@@H](O)C[C@@]12C,-0.407% (inactive),
N=c1ccn2c(n1)O[C@H]1[C@@H](O)[C@@H](CO)O[C@H]12,6.59% (inactive),

Compound,"activity change, negative = inhibition",Potency
CC[C@H]1OC(=O)[C@H](C)[C@@H](O[C@H]2C[C@@](C)(OC)[C@@H](O)[C@H](C)O2)[C@H](C)[C@@H](O[C@@H]2O[C@@H](C)C[C@H](N(C)C)[C@@H]2O)[C@](C)(O)C[C@@H](C)C(=O)[C@H](C)[C@@H](O)[C@]1(C)O,6.83% (inactive),
C[C@H]1O[C@H](O[C@H]2[C@H](O)[C@@H](O)[C@@H](O[C@H]3[C@H](O)[C@@H](O)C(O)O[C@H]3CO)O[C@H]2CO)[C@H](O)[C@@H](O)[C@H]1N[C@H]1C=C(CO)[C@@H](O)[C@H](O)[C@@H]1O (some centres undefined),0.311% (inactive),
CC(C)N(CC[C@H](c1ccccc1)c1cc(CO)ccc1O)C(C)C,14.9% (inactive),
C[C@H](NC(=O)Cc1cc(F)cc(F)c1)C(=O)N[C@H](C(=O)OC(C)(C)C)c1ccccc1,4.92% (inactive),
CC(C)OC(=O)[C@H](C)N[P@](=O)(OC[C@H]1O[C@@H](n2ccc(=O)[nH]c2=O)[C@](C)(F)[C@H]1O)Oc1ccccc1,10.5% (inactive),
CON=C(C(=O)N[C@@H]1C(=O)N2C(C(=O)O)=C(Cn3ccc(=N)n3CCO)CS[C@H]12)c1csc(N)n1,-1.01% (inactive),
C[C@H](NC(=O)[C@@H](O)c1cc(F)cc(F)c1)C(=O)N[C@@H]1C(=O)N(C)c2ccccc2-c2ccccc21,0.499% (inactive),
Cc1cnc(NC(=O)Nc2cc(Br)c(C)cc2OC[C@@H]2CNCCO2)cn1,11.9% (inactive),
C[C@@H]1[C@H](C)CC[C@]2(C(=O)O)CC[C@]3(C)C(=CC[C@@H]4[C@@]5(C)C[C@@H](O)[C@H](O)[C@@](C)(CO)[C@H]5CC[C@]43C)[C@@H]12,3.19% (inactive),
COc1cc2c(cc1O)CCC1C2CC[C@@]2(C)C1CC[C@@H]2O (some centres undefined),4.85% (inactive),
CCCCCCCN(CC)CCCC(O)c1ccc(NS(C)(=O)=O)cc1 (centres undefined),,24.1 µM (active)
C=CC[C@@H]1C=C(C)C[C@H](C)C[C@H](OC)[C@H]2O[C@@](O)(C(=O)C(=O)N3CCCC[C@H]3C(=O)O[C@H](C(C)=C[C@@H]3CC[C@H](O)[C@H](OC)C3)[C@@H](C)[C@@H](O)CC1=O)[C@@H](C)C[C@@H]2OC,29.2% (inactive),
C[C@@H]1C(=O)O[C@H]2CC34[C@H]5C[C@@H](C(C)(C)C)C36[C@H](OC(=O)[C@@H]6O)O[C@@]4(C(=O)O5)[C@]21O (some centres undefined),16.7% (inactive),
Cc1cn([C@@H]2O[C@H](CO)[C@@H](O)[C@H]2F)c(=O)[nH]c1=O,-9.56% (inactive),
C#C[C@]1(O)CC[C@@H]2[C@@H]3CCC4=CC(=O)CC[C@@H]4[C@H]3CC[C@@]21CC,-6.9% (inactive),
COC(=O)[C@@H]1CC2=CC(=O)CC[C@]2(C)[C@@]23O[C@@H]2C[C@@]2(C)[C@H](CC[C@@]24CCC(=O)O4)[C@@H]13,12.9% (inactive),
CCCCCCCCCCCCCCCC(=O)OC[C@@H](NC(=O)C(Cl)Cl)[C@H](O)c1ccc([N+](=O)[O-])cc1,-8.72% (inactive),
O=C(CCCCCCC(=O)Nc1cccnc1)NO,0.587% (inactive),
CCOC(=O)N1CCN([N+]([O-])=NOc2ccc([N+](=O)[O-])cc2[N+](=O)[O-])CC1,-6.15% (inactive),
